Assay outcomes as filed in PubChem.
Tb PYK inh: blocks Trypanosoma brucei pyruvate kinase; TbPYK enzyme, Kinase-Glo Plus ATP luminescence, 45 min; Potency, µM (doses to about 76.8 µM), usual class: inhibitors; hit rate 0.12% among 410,000; AID 624173; note: nearly all actives have a fitted effect of over 50% in size
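Quantitative HTS: titrated library compounds versus trypanosomal pyruvate kinase in TEA buffer (pH 7.2) containing KCl, MgCl2, BSA and Tween-20. Reactions were initiated with ADP, 130 uM final. Kinase-Glo Plus luminescence was read after 45 min at RT.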
Sm TGR block: S. mansoni TGR enzyme inhibition. Q962Y6. purified TGR, DTNB reduction, TNB absorbance 405 nm. Potency, µM (highest dose often 114 µM), most hits filed as inhibitors. hit rate 3% among 360,000. AID 485364; note: nearly all actives have a fitted effect of over 60% in size
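TGR 20 nM + NADPH 100 uM (dispensed conc.), cpd preinc 15 min RT; start with NADPH (500 uM addition) then DTNB (15 mM addition). Kinetic TNB absorbance, 405 nm filter. Four-parameter Hill fit across titration.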
Giardia FBPA inh: Giardia lamblia aldolase inhibition; Potency, µM (series often up to 59.6 µM), most hits filed as inhibitors; A8B2U2; AID 2451; hit rate 0.71% among 290,000; purified Giardia FBPA; note: nearly all actives have a fitted effect of over 55% in size
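40 nM FBPA preincubated 10 min at RT with compound (up to 57.5 uM final), then substrate plus GAPDH/TPI/NAD/arsenate coupling and diaphorase/resazurin added. Fluorescence read after 20 min at RT, 525/598 nm.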
Shiga toxin inh: blocks Shiga toxin action in Vero cells; inhibition, % at 38.7 µM; Vero cells, Shiga toxin protein synthesis inhibition reporter; AID 2315; hit rate 9.2% among 290,000; in the data active = inhibition mostly above about 28%, no sharp cut-off; inactive = mostly below about 43%
CHX counter: counter-screen hit for Shiga toxin inhibitors, cycloheximide; cell reporter, cycloheximide protein synthesis inhibition counterscreen; max response, %; hit rate 12% among 300,000; in the data active = max response mostly above about 13%, no sharp cut-off; inactive = mostly below about 14%; note: read at 38.3 µM for the half of the compounds with a filed dose
LmPK inh: LmPK (Leishmania mexicana) enzyme inhibition | purified LmPK, Kinase-Glo ATP luminescence, 1 h | hit rate 0.37% among 290,000 | AID 1721 | Potency, µM (highest dose often 57.5 µM), actives largely listed as inhibitors | Q27686
Target sequence (Q27686 whole entry, looked up): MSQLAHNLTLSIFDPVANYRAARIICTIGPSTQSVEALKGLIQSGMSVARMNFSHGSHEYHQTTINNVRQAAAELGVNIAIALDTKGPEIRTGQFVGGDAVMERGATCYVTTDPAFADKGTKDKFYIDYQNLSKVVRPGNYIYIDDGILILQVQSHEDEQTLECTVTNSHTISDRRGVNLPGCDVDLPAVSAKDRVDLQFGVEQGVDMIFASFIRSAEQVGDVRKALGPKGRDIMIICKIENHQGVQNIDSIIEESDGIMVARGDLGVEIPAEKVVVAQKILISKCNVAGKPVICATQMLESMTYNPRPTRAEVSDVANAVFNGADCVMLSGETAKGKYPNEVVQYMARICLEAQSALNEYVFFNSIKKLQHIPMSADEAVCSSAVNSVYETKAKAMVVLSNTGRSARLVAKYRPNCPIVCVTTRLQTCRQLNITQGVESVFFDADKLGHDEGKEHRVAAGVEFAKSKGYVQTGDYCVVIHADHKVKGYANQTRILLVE
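Screened at intermediate enzyme activity to detect both inhibitors and activators: LmPK at 0.1 nM, with a 0.5 nM enzyme column as activation reference. PEP 0.5 mM, ADP 0.1 mM; ATP detected by luminescence after 1 h.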
A number is an active result; . = inactive; ? = inconclusive; / = not tested or not shown; [ ] = remark or other dose. Shown is part of a subset that was picked to be rich in hits. Unless noted, calls come from the whole dose curve; as a rule, active = well fitted curve in the direction sought with a large enough effect; inconclusive = small, poorly fitted or top-dose-only effect, or another doubt; inactive = no such curve, though single readings can be large; an effect the other way counts as inactive or inconclusive.

SMILES | Tb PYK inh | Sm TGR block | Giardia FBPA inh | Shiga toxin inh | CHX counter | LmPK inh
COc1cccc2cc(-c3nc(-c4ccccc4F)no3)c(=O)oc12 | . | . | / | / | / | /
CNc1nc(-c2ccc3c(c2)CCN3C(=O)CC(C)(C)C)c(C)s1 | . | . | . | . | . | .
Clc1cnc(N/N=C/c2ccco2)c(Cl)c1 | . | . | . | 94 | 57 | .
O=c1c(-c2cccs2)nc2cnc(N3CCOCC3)nc2n1-c1ccccc1 | / | / | . | / | / | /
CC#CC(C)C(OCOC)C(CC(C)Cc1cc(Br)cc(OCc2ccccc2)c1OC)OC (centres undefined) | / | / | .[12.9 µM] | / | / | /
O=C(O)c1cc2c(s1)-c1ccccc1OC2 | . | . | . | . | . | .
O=C(/C=C/c1ccco1)NCc1ccco1 | . | 4µM | . | . | . | .
COc1ccc(S(=O)(=O)N2CCCCC2)cc1NC(=O)C1CC(=O)N(Cc2ccccc2)C1 (centres undefined) | . | . | / | / | / | /
Cc1ccc(-c2nc(N)n(C(=O)c3ccco3)n2)cc1 | . | . | . | . | . | .
COc1ccc(N(CC(=O)NC2CCCC2)C(=O)CCC(=O)Nc2nc(C)cs2)cc1OC | . | . | . | . | . | .
Nc1nc(SCCO)[nH]c(=O)c1NC(=O)c1ccccc1F | . | . | ? | . | . | .
COc1ccc(CNC(=O)c2ccc3c(c2)nc2n3CCC(C)C2)c(OC)c1 (centres undefined) | . | . | / | / | / | /
CCOC(=O)/C=C/c1cnn(-c2ccccc2)c1 | . | . | . | 169 | 89 | .
CCCc1cc(=O)n2[nH]c(-c3ccccc3)cc2n1 | . | . | . | 70 | . | .
Cc1cc(C)c2c(=O)c3c(oc2c1)C(=O)N(CCCOC(C)C)C3c1ccccc1F (centres undefined) | . | . | / | / | / | /
CN(C)CCN(C(=O)c1ccc(C(=O)c2ccccc2)cc1)c1nc2cc3c(cc2s1)OCO3 | . | . | / | . | 10 | .
Cc1ccc(/C(O)=C2/C(=O)C(=O)N(CCN3CCOCC3)C2c2cccs2)cc1 (centres undefined) | . | . | . | . | 10.6 | .
CCCOc1ccccc1/C=C(\C#N)C(=O)Nc1cccnc1 | . | . | . | 78 | 34 | .
CCOC(=O)CSc1nc2ccccc2c(=O)n1NC(=O)c1ccccc1 | . | ? | . | 66 | 37 | .
c1ccc(CSc2ccc(-c3ccccn3)nn2)cc1 | . | . | . | 110 | 52 | .
O=C(COC(=O)c1ccco1)c1ccc(Cl)cc1 | . | . | . | 103.6 | 29.1 | .
COC(=O)c1ccc(COc2ccc(/C=N/O)cc2OC)o1 | . | . | . | 71 | 20 | .
CCOC(=O)Nc1ccc2c(c1)ncn2C1CCCCC1 | . | . | . | 82 | 27 | .
CCCCNC(=S)NNC(=O)c1csc(CC)c1 | . | . | . | 34 | . | .
CCc1nn2c(=O)cc(COC(=O)c3cccs3)nc2s1 | . | . | / | / | / | /
SMILES | Tb PYK inh | Sm TGR block | Giardia FBPA inh | Shiga toxin inh | CHX counter | LmPK inh
O=C(NC1C=CS(=O)(=O)C1)c1sc2ccccc2c1Cl (centres undefined) | . | . | . | . | 17 | .
CCN(CC)C(=O)Oc1ccc2c(=O)c(-c3ccccc3)coc2c1 | . | . | . | 84.8 | 50.3 | .
Cc1c(Cl)cccc1N=c1c([N+](=O)[O-])nn(-c2ccccc2)n1O | . | . | . | . | . | .
CCn1cnc2sc(C(=O)Oc3cccc(C)c3)c(C)c2c1=O | . | . | . | 79 | 29 | .
Cc1ccc(OCCN2C(=O)c3ccccc3C2=O)c([N+](=O)[O-])c1 | . | . | . | 106 | 64 | .
CNC(=O)COC(=O)/C=C/c1nc2ccccc2s1 | . | . | . | . | . | .
CN(CC(=O)Nc1c(Cl)cccc1Cl)C(=O)CCNS(=O)(=O)c1ccccc1C(F)(F)F | . | . | / | / | / | /
CS(=O)(=O)n1nc(OC(=O)c2cc(Br)ccc2Cl)cc1N | . | 5µM | . | . | . | .
Cn1cccc1-c1cc2n(n1)CCC(=O)N2CCCC(=O)NCc1cccc(Cl)c1 | . | . | / | / | / | /
Cc1ccsc1/C=C1\CCC(C2CCCC2)C1=O (centres undefined) | . | . | . | 106 | 44 | .
COc1ccc(OCCCCn2c(C3CC(=O)N(c4cccc(Cl)c4)C3)nc3ccccc32)cc1 (centres undefined) | . | . | / | / | / | /
O=C(Cn1cccc1C(=O)c1ccccc1)NCc1ccc(Cl)cc1 | . | . | . | . | . | .
COc1ccccc1Nc1nc(-c2sc(NC(=O)c3cccc(Cl)c3)nc2C)cs1 | / | . | . | . | 13.7 | .
Cc1cc(OCC(=O)Nc2ccc3c(c2)OCCO3)ccc1Cl | . | . | . | 107 | 39 | .
C/C(N)=C(/C#N)C(=O)CSc1nc2ccccc2[nH]1 | . | . | . | 67 | 35 | .
Cc1cc(C)nc(Nc2n[nH]c(-c3ccc(C(C)(C)C)cc3)n2)n1 | . | . | . | . | . | .
COc1ccc(-n2c(=O)c3ccc(C(=O)NCc4ccc(C)cc4)cc3n(CC(=O)Nc3cccc(F)c3)c2=O)cc1 | . | . | / | / | / | /
O=C(Oc1ccccc1C(=O)Nc1ccccc1)c1ccccc1Br | . | . | . | 33.1 | 32.1 | .
COc1ccc(Nc2nnc(-c3ccc(C)c(S(N)(=O)=O)c3)c3ccccc23)cc1 | . | . | / | / | / | /
Nc1nccc(/C=C/c2ccc(Cl)cc2)n1 | . | . | . | 72 | 44 | .
CCc1ccc(S(=O)(=O)NC(=S)NC2CCCCC2)cc1 | . | 12.6µM | . | . | . | .
CCOc1ccccc1/C=C(\NC(=O)c1ccccc1)C(=O)NCCC(=O)O | . | . | . | 43 | . | .
CCOC(=O)C/C(C)=N/NC(=O)c1cccs1 | . | . | . | 71.4 | 22.1 | .
COC(=O)CN(C)C(=O)CC1C(=O)NCCN1CC(C)(C)C (centres undefined) | . | ? | ? | . | . | .
CN1CCC(NC(=O)c2cccc(Oc3ccccc3)c2)CC1 | . | . | . | . | . | .
SMILES | Tb PYK inh | Sm TGR block | Giardia FBPA inh | Shiga toxin inh | CHX counter | LmPK inh
Cc1nc2sc(C(c3ccco3)N3CCC(C)CC3)c(O)n2n1 (centres undefined) | . | 45µM | . | . | . | .
CCc1ccc(CNC(=O)CCSCc2ccccc2F)cc1 | . | . | / | / | / | /
Cc1ccc2[nH]c(=O)c(CN(CCCN3CCOCC3)C(=O)NC3CCCCC3)cc2c1 | . | 100µM | . | . | . | .
COc1ccc(CN(C)CC(=O)NC2CCCc3ccccc32)cc1OC (centres undefined) | . | . | . | . | . | .
Cn1c(COc2ccccc2Br)nc2ccccc21 | . | . | . | 56 | 44 | .
CC1(C)CN=C(N(C(=O)Nc2ccccc2)c2ccccc2F)S1 | . | . | . | 62 | 17 | .
COc1ccc(C(=O)CN2CCN(c3cc(C)nc4ccccc34)CC2)cc1 | . | 20µM | . | . | . | .
Fc1ccc(/C=N/c2c(-c3ccc(F)cc3)nc3n2CCS3)cc1 | . | . | . | . | . | .
